Source: PubChem BioAssay (EPA / NIEHS)
The source made the active and inactive calls. The calls were made as follows: active = hit-call score of the fitted dose curve at least 0.9, where 1 is the maximum; inactive = score below 0.9.

Experiments:
Conditions in all cases: mRNA level, 48 h; actives raise or lower the signal
[1] = read-out: ABC Transporter (ABCC2), ABCC2 (gene 1244); experiment: LTEA_HepaRG_ABCC2: Life Technologies and Expression Analysis (LTEA) Assay for ABC Transporter (ABCC2) using HepaRG (AID 2283464)
Outline: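 Differentiated HepaRG cells in serum-free induction medium exposed 48 h to eight half-log concentrations up to 100 uM, 0.5% DMSO, in duplicate. ABCC2 mRNA measured by qRT-PCR (TaqMan, Fluidigm), normalized to ACTB, GAPDH and POLR2A. Fitted in both directions against DMSO.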

[2] = read-out: Broad substrate specificity ATP-binding cassette transporter ABCG2 (Homo sapiens) (UniProt Q9UNQ0); experiment: LTEA_HepaRG_ABCG2: Life Technologies and Expression Analysis (LTEA) Assay for ABC Transporter (ABCG2) using HepaRG (AID 2283465)
Outline: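 Differentiated HepaRG cells in serum-free induction medium were exposed for 48 h, in duplicate, to eight half-log concentrations up to 100 uM in 0.5% DMSO. ABCG2 mRNA was measured by TaqMan qRT-PCR, normalized to ACTB, GAPDH and POLR2A, and fitted bidirectionally versus DMSO.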

[3] = read-out: Peroxisomal acyl-coenzyme A oxidase 1 (ACOX1) gene, ACOX1 (gene 51); experiment: LTEA_HepaRG_ACOX1: Life Technologies and Expression Analysis (LTEA) Assay for Peroxisomal acyl-coenzyme A oxidase 1 (ACOX1) gene using HepaRG (AID 2283467)
Outline: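 Differentiated human HepaRG cells were exposed in duplicate for 48 h in serum-free induction medium to eight half-log concentrations up to 100 uM in 0.5% DMSO. ACOX1 mRNA was then quantified by TaqMan qRT-PCR, normalized to ACTB, GAPDH and POLR2A.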

[4] = read-out: Bcl-2 (BAD) gene, BAD (gene 572); experiment: LTEA_HepaRG_BAD: Life Technologies and Expression Analysis (LTEA) Assay for Bcl-2 (BAD) gene using HepaRG (AID 2283469)
Outline: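 Differentiated human HepaRG cells in serum-free induction medium were exposed in duplicate for 48 h to eight concentrations (top 100 uM, half-log steps, 0.5% DMSO). BAD mRNA was quantified by qRT-PCR normalised to ACTB, GAPDH and POLR2A, with bidirectional fitting versus DMSO.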

[5] = read-out: Bcl-2 (BAX) gene, BAX (gene 581); experiment: LTEA_HepaRG_BAX: Life Technologies and Expression Analysis (LTEA) Assay for Bcl-2 (BAX) gene using HepaRG (AID 2283470)
Outline: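 Differentiated HepaRG cells exposed 48 h in serum-free induction medium, eight half-log concentrations from 100 uM, in duplicate, 0.5% DMSO vehicle. BAX mRNA by TaqMan qRT-PCR, normalised to ACTB, GAPDH and POLR2A.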

[6] = read-out: adenosine kinase (ADK) gene, ADK (gene 132); experiment: LTEA_HepaRG_ADK: Life Technologies and Expression Analysis (LTEA) Assay for adenosine kinase (ADK) gene using HepaRG (AID 2283471)
Outline: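 Read-out is ADK transcript level measured by qRT-PCR and normalised to three housekeeping genes. Cells are human HepaRG, dosed for 48 h at up to 100 uM in 0.5% DMSO. Gain or loss of signal is fitted against DMSO controls.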

[7] = read-out: Alpha-fetoprotein (AFP) gene, AFP (gene 174); experiment: LTEA_HepaRG_AFP: Life Technologies and Expression Analysis (LTEA) Assay for Alpha-fetoprotein (AFP) gene using HepaRG (AID 2283472)
Outline: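 Differentiated human HepaRG cells exposed 48 h in serum-free induction medium, 8-point half-log series from 100 uM in 0.5% DMSO, duplicate. AFP mRNA by qRT-PCR, normalized to ACTB, GAPDH, POLR2A; bidirectional fit vs DMSO.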

BCL2L11 (gene 10018) = experiment: LTEA_HepaRG_BCL2L11: Life Technologies and Expression Analysis (LTEA) Assay for Bcl-2 (BCL2L11) gene using HepaRG (AID 2283473)
Outline: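 Differentiated human HepaRG cells were exposed 48 h in serum-free induction medium to eight half-log concentrations up to 100 uM in 0.5% DMSO, in duplicate. BCL2L11 mRNA was quantified by TaqMan qRT-PCR, normalized to ACTB, GAPDH and POLR2A; induction or repression fitted versus DMSO.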

[8] = read-out: Apolipoprotein A-V (APOA5) gene, APOA5 (gene 116519); experiment: LTEA_HepaRG_APOA5: Life Technologies and Expression Analysis (LTEA) Assay for Apolipoprotein A-V (APOA5) gene using HepaRG (AID 2283474)
Outline: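 Differentiated HepaRG cells in serum-free induction medium, exposed 48 h in duplicate to eight half-log concentrations topping at 100 uM (0.5% DMSO). APOA5 mRNA by Fluidigm TaqMan qRT-PCR, normalized to ACTB, GAPDH and POLR2A; bidirectional fit versus DMSO.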

[9] = read-out: Apoptosis regulator Bcl-2 (Homo sapiens) (UniProt P10415); experiment: LTEA_HepaRG_BCL2: Life Technologies and Expression Analysis (LTEA) Assay for Bcl-2 gene using HepaRG (AID 2283475)
Outline: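 Differentiated human HepaRG cells in serum-free induction medium exposed 48 h, in duplicate, to 8-point half-log series from 100 uM in 0.5% DMSO. BCL2 mRNA by qRT-PCR (TaqMan/Fluidigm), normalized to ACTB, GAPDH, POLR2A; bidirectional fit against DMSO.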

[10] = read-out: Bcl-2 (BID) gene, BID (gene 637); experiment: LTEA_HepaRG_BID: Life Technologies and Expression Analysis (LTEA) Assay for Bcl-2 (BID) gene using HepaRG (AID 2283476)
Outline: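 Gene expression by qRT-PCR in HepaRG cells after 48 h exposure, duplicate wells, eight half-log concentrations topping at 100 uM in 0.5% DMSO. Normalized to ACTB, GAPDH, POLR2A; bidirectional fitting relative to DMSO.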

Caspase-3 (Homo sapiens) = Caspase-3 (Homo sapiens) (UniProt P42574); experiment: LTEA_HepaRG_CASP3: Life Technologies and Expression Analysis (LTEA) Assay for cysteine-aspartic acid protease (CASP3) using HepaRG (AID 2283477)
Outline: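 Differentiated HepaRG cells, plated 48 h, were treated in duplicate in serum-free induction medium for 48 h with eight half-log concentrations up to 100 uM in 0.5% DMSO. CASP3 mRNA measured by qRT-PCR, normalized to ACTB, GAPDH, POLR2A.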

[11] = read-out: Cytochrome P450 (CYP24A1), CYP24A1 (gene 1591); experiment: LTEA_HepaRG_CYP24A1: Life Technologies and Expression Analysis (LTEA) Assay for Cytochrome P450 (CYP24A1) using HepaRG (AID 2283478)
Outline: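 HepaRG cells plated 48 h, then exposed in duplicate in serum-free induction medium for 48 h to 8-point half-log series from 100 uM in 0.5% DMSO. CYP24A1 mRNA by Fluidigm qRT-PCR, normalized to ACTB, GAPDH, POLR2A; bidirectional fit versus DMSO.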

[12] = read-out: cysteine-aspartic acid protease (CASP8), CASP8 (gene 841); experiment: LTEA_HepaRG_CASP8: Life Technologies and Expression Analysis (LTEA) Assay for cysteine-aspartic acid protease (CASP8) using HepaRG (AID 2283480)
Outline: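 Differentiated human HepaRG cells, plated 48 h then switched to serum-free induction medium, were exposed in duplicate for 48 h to 8 half-log concentrations up to 100 uM in 0.5% DMSO. CASP8 mRNA was quantified by qRT-PCR, normalized to ACTB/GAPDH/POLR2A.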

[13] = read-out: Cytochrome P450 (CYP2B6), CYP2B6 (gene 1555); experiment: LTEA_HepaRG_CYP2B6: Life Technologies and Expression Analysis (LTEA) Assay for Cytochrome P450 (CYP2B6) using HepaRG (AID 2283481)
Outline: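 Differentiated human HepaRG cells in serum-free induction medium, dosed in duplicate for 48 h over 8 half-log concentrations topping at 100 uM (0.5% DMSO). CYP2B6 mRNA measured by TaqMan qRT-PCR, normalized to ACTB, GAPDH, POLR2A; bidirectional fit versus DMSO.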

[14] = read-out: Cytochrome P450 2C19 (Homo sapiens) (UniProt P33261); experiment: LTEA_HepaRG_CYP2C19: Life Technologies and Expression Analysis (LTEA) Assay for CYP2C19 using HepaRG (AID 2283482)
Outline: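 Differentiated HepaRG cells in serum-free induction medium exposed 48 h in duplicate, 8 concentrations from 100 uM by half-log steps in 0.5% DMSO. CYP2C19 mRNA measured by TaqMan qRT-PCR, normalized to ACTB, GAPDH, POLR2A. Bidirectional fit versus DMSO.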

CYP2C8 (gene 1558) = experiment: LTEA_HepaRG_CYP2C8: Life Technologies and Expression Analysis (LTEA) Assay for CYP2C8 using HepaRG (AID 2283483)
Outline: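 Differentiated human HepaRG cells were exposed for 48 h in serum-free induction medium to eight half-log concentrations up to 100 uM in 0.5% DMSO, in duplicate. CYP2C8 mRNA was measured by TaqMan qRT-PCR, normalized to ACTB, GAPDH and POLR2A, and fitted bidirectionally against DMSO.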

[15] = read-out: ATP-citrate lyase (ACLY), ACLY (gene 47); experiment: LTEA_HepaRG_ACLY: Life Technologies and Expression Analysis (LTEA) Assay for ATP-citrate lyase (ACLY) using HepaRG (AID 2283466)
Outline: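 Differentiated human HepaRG cells in serum-free induction medium exposed 48 h, in duplicate, to eight half-log concentrations from 100 uM top in 0.5% DMSO; ACLY mRNA measured by qRT-PCR, normalized to ACTB, GAPDH, POLR2A, fitted bidirectionally versus DMSO.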

[16] = read-out: Cytochrome P450 (CYP1A2), CYP1A2 (gene 1544); experiment: LTEA_HepaRG_CYP1A2: Life Technologies and Expression Analysis (LTEA) Assay for Cytochrome P450 (CYP1A2) using HepaRG (AID 2283479)
Outline: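 Differentiated human HepaRG cells in serum-free induction medium exposed 48 hours in duplicate to 8 half-log concentrations from 100 uM, 0.5% DMSO. CYP1A2 mRNA quantified by qRT-PCR, normalized to ACTB, GAPDH and POLR2A; bidirectional fitting versus DMSO.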

[17] = read-out: Alkaline Phosphatase, Placental (ALPP) gene, ALPP (gene 250); experiment: LTEA_HepaRG_ALPP: Life Technologies and Expression Analysis (LTEA) Assay for Alkaline Phosphatase, Placental (ALPP) gene using HepaRG (AID 2283468)
Outline: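 HepaRG cells plated 48 h, then exposed in duplicate for 48 h in serum-free induction medium to 8-point half-log series from 100 uM in 0.5% DMSO. ALPP mRNA by TaqMan qRT-PCR, normalized to ACTB/GAPDH/POLR2A; bidirectional fit versus DMSO.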

Measured: AC50

Sequence of Broad substrate specificity ATP-binding cassette transporter ABCG2 (Homo sapiens) (Q9UNQ0 whole entry, looked up): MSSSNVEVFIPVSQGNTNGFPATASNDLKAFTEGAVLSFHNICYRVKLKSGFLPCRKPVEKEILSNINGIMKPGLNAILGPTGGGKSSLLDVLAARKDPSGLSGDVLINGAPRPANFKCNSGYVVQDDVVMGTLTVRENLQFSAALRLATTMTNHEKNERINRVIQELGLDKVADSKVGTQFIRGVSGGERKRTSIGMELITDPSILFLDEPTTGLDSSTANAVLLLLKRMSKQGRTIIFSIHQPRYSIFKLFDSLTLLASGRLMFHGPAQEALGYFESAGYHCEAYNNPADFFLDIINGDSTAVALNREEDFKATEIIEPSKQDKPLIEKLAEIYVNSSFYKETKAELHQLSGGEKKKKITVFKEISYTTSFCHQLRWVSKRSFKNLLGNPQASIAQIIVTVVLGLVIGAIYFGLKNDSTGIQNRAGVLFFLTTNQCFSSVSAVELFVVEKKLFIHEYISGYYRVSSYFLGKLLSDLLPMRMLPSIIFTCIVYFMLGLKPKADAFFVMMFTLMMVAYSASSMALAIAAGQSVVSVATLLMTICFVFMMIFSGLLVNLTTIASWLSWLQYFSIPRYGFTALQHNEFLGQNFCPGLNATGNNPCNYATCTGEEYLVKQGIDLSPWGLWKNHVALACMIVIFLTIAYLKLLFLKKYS
Sequence of Cytochrome P450 2C19 (Homo sapiens) (P33261 whole entry, looked up): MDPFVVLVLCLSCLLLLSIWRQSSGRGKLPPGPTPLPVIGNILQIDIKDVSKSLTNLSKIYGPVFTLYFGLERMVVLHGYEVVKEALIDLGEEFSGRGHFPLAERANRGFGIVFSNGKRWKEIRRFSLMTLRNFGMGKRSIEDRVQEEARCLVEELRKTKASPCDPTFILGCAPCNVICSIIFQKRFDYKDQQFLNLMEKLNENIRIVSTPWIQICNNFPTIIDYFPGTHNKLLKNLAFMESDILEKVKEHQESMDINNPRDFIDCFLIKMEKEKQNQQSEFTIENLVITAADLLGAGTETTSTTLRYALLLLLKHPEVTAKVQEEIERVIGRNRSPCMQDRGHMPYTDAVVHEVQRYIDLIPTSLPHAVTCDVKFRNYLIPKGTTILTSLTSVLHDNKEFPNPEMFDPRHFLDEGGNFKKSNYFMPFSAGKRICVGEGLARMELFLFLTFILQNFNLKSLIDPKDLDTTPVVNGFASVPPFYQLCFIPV
Sequence of Apoptosis regulator Bcl-2 (Homo sapiens) (P10415 whole entry, looked up): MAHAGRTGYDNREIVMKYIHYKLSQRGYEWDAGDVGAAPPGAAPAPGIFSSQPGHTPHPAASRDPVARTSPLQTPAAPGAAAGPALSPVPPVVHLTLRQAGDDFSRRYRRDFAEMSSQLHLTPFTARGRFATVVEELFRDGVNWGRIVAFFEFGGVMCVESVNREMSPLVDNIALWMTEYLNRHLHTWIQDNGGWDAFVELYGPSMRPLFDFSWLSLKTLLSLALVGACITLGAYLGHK
Sequence of Caspase-3 (Homo sapiens) (P42574 whole entry, looked up): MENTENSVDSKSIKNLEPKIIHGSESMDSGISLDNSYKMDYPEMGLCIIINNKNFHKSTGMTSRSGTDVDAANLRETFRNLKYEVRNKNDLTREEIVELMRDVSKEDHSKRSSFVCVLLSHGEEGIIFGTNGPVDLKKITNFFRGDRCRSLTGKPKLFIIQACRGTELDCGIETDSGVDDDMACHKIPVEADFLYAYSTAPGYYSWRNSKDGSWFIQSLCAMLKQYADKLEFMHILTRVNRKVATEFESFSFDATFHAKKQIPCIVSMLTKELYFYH

O=c1c(-c2ccc(O)cc2)coc2cc(O)cc(O)c12
not listed: [15] | [16] | [17]
inactive: all other assays above

CCCCCCCC[Si](OCC)(OCC)OCC
not listed: [10] | [16] | [17]
inactive: all other assays above

CC(C)(c1cc(Br)c(O)c(Br)c1)c1cc(Br)c(O)c(Br)c1
active: [3] 89.1 µM | [5] 22.6 µM | [6] 92.5 µM | [13] 89.3 µM
not listed: [1] | Caspase-3 (Homo sapiens) | [17]
inactive: all other assays above

CCCCCCCCCC(=O)O
not listed: [1] | [16]
inactive: all other assays above

COc1cccc([C@H](O)C2CCN(CCc3ccc(F)cc3)CC2)c1OC
active: [15] 80.7 µM | [16] 58.9 µM | [13] 13.9 µM | [14] 50 µM
not listed: [1] | [10] | [17]
inactive: all other assays above

COc1cc(C(=O)NC2CCN(C)CC2)ccc1Nc1ncc2c(n1)N(C1CCCC1)CC(F)(F)C(=O)N2C
inactive: [5] | [6] | [7] | [9] | [11] | CYP2C8 (gene 1558)
active: [2] 4.65 µM | [15] 32.4 µM | [3] 12.2 µM | [4] 11.1 µM | BCL2L11 (gene 10018) 46.5 µM | [8] 4.65 µM | [10] 4.65 µM | Caspase-3 (Homo sapiens) 11.1 µM | [12] 16.2 µM | [13] 0.151 µM | [14] 4.65 µM

Cc1ncc(CO)c(CO)c1O
not listed: [1] | [10] | [16]
inactive: all other assays above
